Sampled rows, rich in hits. Any-hit rate of the full collection: about 19%.
IL1B secr inh = inhibitors of inflammasome signaling (IL-1 beta secretion). THP-1 LPS/ATP IL-1B secretion, AlphaLISA, 16 h; hits give low values. activity change, % at 57.5 µM. actives 4.7% (n = 360,000); in the data active = activity change below about -50%; inconclusive = mostly about -30% to -49%; also: % is scaled to controls: 0 for no effect and ±100 for the full control effect
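THP-1 cells pretreated 1 hr with compounds (up to 57.5 uM final), then stimulated with LPS (250 ng/mL final) plus ATP (1.25 mM final); secreted IL-1B measured by AlphaLISA after 16 hr, decreased signal indicating inhibition.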
ASM inhibitor = blocks human secretory acid sphingomyelinase; actives 0.006% (n = 340,000); placental ASM, HMU-PC fluorogenic substrate, 60 min; AID 504937; P17405; Potency, µM (series often up to 57.5 µM), inactives show at the top dose activity change, negative = inhibition, actives largely listed as inhibitors; also: potency is read from the fitted curve at half-maximal effect
Target sequence (P17405 47-631 limits assumed): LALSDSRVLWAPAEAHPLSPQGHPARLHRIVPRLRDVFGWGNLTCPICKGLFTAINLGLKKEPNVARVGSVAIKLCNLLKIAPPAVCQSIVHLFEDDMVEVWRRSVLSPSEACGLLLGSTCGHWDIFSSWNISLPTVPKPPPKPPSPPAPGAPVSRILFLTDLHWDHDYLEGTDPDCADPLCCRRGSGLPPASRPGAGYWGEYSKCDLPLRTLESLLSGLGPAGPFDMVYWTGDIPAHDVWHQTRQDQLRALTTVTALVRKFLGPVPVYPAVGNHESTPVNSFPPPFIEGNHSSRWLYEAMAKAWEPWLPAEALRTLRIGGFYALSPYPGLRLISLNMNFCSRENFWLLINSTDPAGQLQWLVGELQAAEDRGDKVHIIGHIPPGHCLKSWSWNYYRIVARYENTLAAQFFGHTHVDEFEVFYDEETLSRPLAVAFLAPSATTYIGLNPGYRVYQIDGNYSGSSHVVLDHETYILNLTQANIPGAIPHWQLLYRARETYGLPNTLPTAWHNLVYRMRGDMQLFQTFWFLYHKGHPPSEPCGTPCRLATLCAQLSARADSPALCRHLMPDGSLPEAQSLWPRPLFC
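Fluorogenic HMU-PC substrate (9 uM final) is turned over by placental ASM in 60 min at 37 C after a 10 min compound preincubation. Reaction ended by alkaline stop (pH 10), with fluorescence read at 386/447 nm.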
DT40 TDP1 CPT = growth inhibition of DT40 Tdp1-/-;hTDP1 cells with camptothecin (screen for TDP1 inhibitors); chicken DT40 Tdp1-/-;hTDP1 cells + 20 nM CPT, ATP luminescence, 48 h; Potency, µM (top dose mostly 46.2 µM), for the others: top-dose activity change, negative = growth inhibition, usual class: inhibitors; actives 12% (n = 420,000); also: potency is read from the fitted curve at half-maximal effect; % is scaled to controls: 0 for no effect and ±100 for the full control effect; nearly all actives have a fitted effect of over 55% in size
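Cell growth measured by CellTiter-Glo luminescence after a minimum 48 h, 37 C compound exposure with 20 nM CPT in Tdp1-knockout DT40 cells stably expressing hTDP1, seeded 400/well; qHTS titration format.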
TDP1 cell noCPT = qHTS for Inhibitors of human tyrosyl-DNA phosphodiesterase 1 (TDP1): qHTS in cells in absence of CPT | actives 15% (n = 420,000) | DT40 Tdp1-/- hTDP1 cells, no CPT, ATP luminescence, 48 h | Potency, µM (series often up to 46.2 µM), for inactives: top-dose activity change, negative = growth inhibition, most hits filed as inhibitors; also: potency is read from the fitted curve at half-maximal effect; % is scaled to controls: 0 for no effect and ±100 for the full control effect; nearly all actives have a fitted effect of over 55% in size
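Growth of hTDP1-complemented DT40 Tdp1-knockout cells is measured by ATP luminescence after at least 48 hr compound exposure at 37 °C, with DMSO substituting for the 20 nM CPT used in the parallel screen.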
TGFb inhibitor = blocks TGF-b signaling; HepG2 CAGA-GFP TGF-b/SMAD3 reporter, GFP fluorescence, 18 h; TGF-beta stimulated, 500 pg/mL final; Potency, µM (titrated, usually from 46.1 µM), for inactives: top-dose activity, negative = inhibition, usual class: inhibitors; actives 1.2% (n = 410,000); also: potency is read from the fitted curve at half-maximal effect; % is scaled to controls: 0 for no effect and ±100 for the full control effect; nearly all actives have a fitted effect of over 65% in size
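TGF-beta reporter screen: HEPG2 CAGA-GFP, 1% FBS, 500 pg/mL TGF-beta final, 18 h; per-cell GFP summed per well; curves fitted and categorized by class.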
HepG2 tox = kills HepG2 cells in TGF-b inhibitor counter-screen. AID 588856. HepG2 CAGA-GFP viability, ATP luminescence, 18 h. actives 0.76% (n = 410,000). Potency, µM (titrated, usually from 46.1 µM), inactives show at the highest dose activity change, negative = cytotoxicity, usual class: cytotoxic; also: potency is read from the fitted curve at half-maximal effect
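CellTiter-Glo luminescence gave cytotoxicity after 18 hours at 37 degrees C. The cells were HepG2 CAGA-GFP in 1% FBS DMEM, stimulated with 500 pg/mL TGF-beta after compound addition. %Activity was normalised to no-cell wells (complete cell-killing) and DMSO (no toxicity), and curves were fitted and classified.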
* = called active by the depositor; i = inactive; ? = inconclusive; . = not tested or not shown. Unless noted, calls follow the shape of the dose curve; as a rule, active = well fitted curve in the direction sought with a large enough effect; inconclusive = small, poorly fitted or top-dose-only effect, or another doubt; inactive = no such curve, though single readings can be large; an effect the other way counts as inactive or inconclusive.

SMILES	IL1B secr inh	ASM inhibitor	DT40 TDP1 CPT	TDP1 cell noCPT	TGFb inhibitor	HepG2 tox
CC(=O)C1=C(c2ccc(F)cc2)N(C(C)=O)n2c(nnc2C2CCCCC2)S1	.	.	?	23.1µM*	-2.6%	0.1%
COc1ccc(C(=O)N2CCC[C@@]3(CCN(C(=O)Nc4ccccc4)C3)C2)cc1	.	.	-27.1%	?	.	.
CCOC(=O)c1cc2c(N)c(C(=O)c3cc(C#N)c(SC)nc3C)sc2nc1C	15.0	104.1%	13µM*	10.3µM*	?	-46.5%
CN(CC(=O)Nc1cc(S(=O)(=O)N2CCCC2)ccc1Cl)Cc1nc2ccccc2c(=O)[nH]1	0.0	6.2%	?	20.6µM*	-12.8%	-12.5%
O=[N+]([O-])c1cccc(-c2cc(-c3cc(Br)ccc3O)[nH]n2)c1	-89.0*	-3.6%	?	20.6µM*	?	-140.7%
Cc1ccc2[nH]c(CSc3nnc(NC(=O)c4ccccc4C)s3)cc(=O)c2c1	.	.	7.31µM*	5.8µM*	?	1.4%
COc1cccc(-c2cnc(C(O)c3cc(Cl)cc(Cl)c3)[nH]2)c1 (stereo not given)	-19.9	.	23.1µM*	?	?	-45.2%
COc1cc(NC(=O)COC(=O)c2[nH]c(C)c(C(C)=O)c2C)cc(OC)c1	1.3	-5.1%	?	?	?	-6.4%
COc1ccc(C(O)c2nccn2Cc2ccccc2)cc1 (stereo not given)	-9.9	6.4%	-29.2%	-14.4%	-3.8%	-1.8%
O=C(CCl)NC(Cc1ccccc1)C(=O)OCC(=O)c1ccc(-c2ccccc2)cc1 (stereo not given)	-85.9*	-0.2%	?	?	?	-60.9%
COc1ccc(OC)c(CNC(=O)Cc2ccc(NC(=O)N3CCCCc4ccccc43)cc2)c1	.	.	11.6µM*	9.2µM*	28.9%	-5.5%
CCC(=O)Nc1ccc(-c2nnc(SCc3ccccc3)n2C)cc1	.	.	-25.9%	-5.7%	-1.7%	-14.4%
COc1ccc(-c2oc3c(c2C(=O)OCCCO)C(OCCCCCO)CCC3)cc1 (stereo not given)	4.7	.	?	?	.	.
CCC(c1nnnn1-c1ccc2c(c1)OCCO2)N1CCN(c2cccc(C)c2C)CC1 (stereo not given)	-12.2	.	?	18.4µM*	.	.
Cc1ccccc1C(=O)Nc1cccc(-c2ccc3nncn3n2)c1	59.1	-2.4%	23.1µM*	20.6µM*	4.5%	-22.5%
CCCCCOC(=O)Cc1c(O)c2ccccc2n(C)c1=O	-19.7	2.9%	16.4µM*	16.4µM*	-4.8%	0.8%
COC(=O)C1C(=O)c2c([nH]c(C(=O)OCC3CCCO3)c2C)CC1C (stereo not given)	-11.4	4.9%	16.4µM*	-29.5%	29.1%	13.4%
COCCN(C(=S)Nc1cc(C)cc(C)c1)C(C)c1ccco1 (stereo not given)	-12.2	0.7%	?	25.9µM*	6.9%	28.4%
CCN(CC(=O)NCc1ccc(F)cc1)C(=O)/C=C/c1cc(OC)ccc1OC	26.4	i	2.8%	-27.8%	24.5%	-11.6%
O=c1c(/C=N\NS(=O)(=O)c2ccccc2)coc2ccc(Cl)cc12	9.2	-11.2%	?	-18.4%	-12.7%	-1.4%
COc1ccc([N+](=O)[O-])c(OC)c1C(=O)NC(=O)Nc1nc(C)nc(C)n1	0.4	2.7%	-8.2%	22.2%	0.9%	3.6%
COc1ccc(F)c(CN2CCN(CCc3ccccc3)C(CCO)C2)c1 (stereo not given)	-1.9	0.8%	-12.5%	-14.2%	31.9%	-35.2%
Cc1cc(C)c(C)c(S(=O)(=O)N2CCN(c3ncnc4sc(C)c(C)c34)CC2)c1C	13.6	0.4%	-23.6%	?	10.8%	48.1%
COc1ccc(-n2cc(-c3ccccc3)[nH]c2=S)c(OC)c1	?	-5.3%	7.31µM*	5.8µM*	-11.2%	-13.0%
CC(C)(Oc1ccc(Cl)cc1)C(=O)Nc1c2c(nn1C(C)(C)C)CS(=O)(=O)C2	?	0.8%	?	?	10.3%	4.5%
SMILES	IL1B secr inh	ASM inhibitor	DT40 TDP1 CPT	TDP1 cell noCPT	TGFb inhibitor	HepG2 tox
NNC(=O)c1cc(O)c(O)c(O)c1	1.1	-0.4%	14.6µM*	?	?	-2.0%
C#CCOCCOCCOCCNc1nc(N2CCN(C(=O)CCCCCCCCCCNC(=O)Cn3cc(CCCCCN)nn3)CC2)nc(N2CCN(C(=O)CCCCCCCCCCNC(=O)[C@@H]([C@H](C)O)n3cc(C)nn3)CC2)n1	-20.4	-6.0%	?	?	?	-17.7%
C1CC(=NN=C2CCSCC2)CCS1	-13.6	4.3%	9.7%	-15.0%	-1.1%	-15.1%
O=c1[nH]nc2c3ccccc3occ1-2	0.0	.	0.4%	2.8%	.	.
COc1ccc(NC(=O)CNC(=O)c2nn(-c3ccc(OC)c(Cl)c3)c(=O)c3ccccc23)c(OC)c1	-4.3	-3.1%	?	16.4µM*	-27.0%	-15.4%
CCOc1cc(C2c3c(oc4ccccc4c3=O)C(=O)N2c2nccs2)ccc1O (stereo not given)	13.3	0.5%	?	?	?	-63.9%
CN(C)CCn1c(C(=O)O)cc2ccccc21	11.4	1.5%	-3.7%	-2.5%	-0.6%	11.6%
CSc1nc(=S)cc(C)[nH]1	12.8	-0.4%	18.4µM*	?	-17.4%	-10.1%
C=CC[C@H](CC(=O)OC(C)(C)C)C(=O)OC[C@@H]1CCCN1C(=O)[C@@H](CC=C)CC(=O)N[C@H](CO)Cc1ccccc1	-0.8	0.8%	16.4µM*	?	-16.3%	-30.0%
Cc1ccc(Nc2nnc(C)c3ccccc23)c(C)c1	-10.1	2.2%	-4.0%	?	56.3%	111.1%
CC(=O)c1ccc(Nc2cc(C)nc3ccccc23)cc1	6.7	27.1%	11.6µM*	13µM*	0.7%	-5.8%
COc1cccc(NC(=O)N(C)C[C@@H]2Oc3cc(Br)ccc3S(=O)(=O)N([C@@H](C)CO)C[C@H]2C)c1	7.7	.	1.2%	-8.7%	4.8%	1.8%
O=C(CN1C(=O)NC(Cc2c[nH]c3ccccc23)C1=O)NCCc1ccccc1 (stereo not given)	-27.0	-4.1%	-3.9%	-15.0%	-0.7%	-39.9%
CCOC(=O)c1ccc(NC(=O)CC2Nc3cccc4cccc(c34)NC2=O)cc1 (stereo not given)	.	.	2.59µM*	2.59µM*	?	-91.1%
O=C(c1cc2ccccc2oc1=O)N(c1ccccc1)C1C=CS(=O)(=O)C1 (stereo not given)	-53.7*	1.6%	-3.8%	-18.6%	-2.4%	15.7%
CCNc1nc(CC)nc2c1oc1ccccc12	-2.5	9.8%	-14.0%	-19.0%	-10.7%	2.4%
O=S(=O)(c1ccccc1)N1CCN(C(=S)Nc2ccc(Br)cc2)CC1	-50.4*	-7.9%	?	-11.3%	0.0%	3.6%

High-throughput results (PubChem)
